PubChem BioAssay AID778 (Sanford-Burnham Center for Chemical Genomics, 2007)
About 20,000 (21%) of roughly 96,000 compounds were called active. Only a sample is shown. Unmarked numbers belong to inactive results.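 How the source made its calls: active means CYP2C19 inhibition above a set limit at 5 µM in the primary screen (cut at about 50% in these data); inactive means the rest.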

Biological target: Cytochrome P450 2C19 (Homo sapiens) (UniProt P33261)
Assay: blockers of cytochrome P450 2C19 activity – biochemical, luminescence, ADME assay, primary screen (AID 778);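 further: plate controls were negative control wells for no effect and 2.5 mM tranylcypromine positive control for full effect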
Details: CYP2C19 Supersomes, luciferin-H EGE luminescence, 30 min; at 5 µM; stronger effect = higher value

Chain of Cytochrome P450 2C19 (Homo sapiens) (P33261 whole entry, looked up): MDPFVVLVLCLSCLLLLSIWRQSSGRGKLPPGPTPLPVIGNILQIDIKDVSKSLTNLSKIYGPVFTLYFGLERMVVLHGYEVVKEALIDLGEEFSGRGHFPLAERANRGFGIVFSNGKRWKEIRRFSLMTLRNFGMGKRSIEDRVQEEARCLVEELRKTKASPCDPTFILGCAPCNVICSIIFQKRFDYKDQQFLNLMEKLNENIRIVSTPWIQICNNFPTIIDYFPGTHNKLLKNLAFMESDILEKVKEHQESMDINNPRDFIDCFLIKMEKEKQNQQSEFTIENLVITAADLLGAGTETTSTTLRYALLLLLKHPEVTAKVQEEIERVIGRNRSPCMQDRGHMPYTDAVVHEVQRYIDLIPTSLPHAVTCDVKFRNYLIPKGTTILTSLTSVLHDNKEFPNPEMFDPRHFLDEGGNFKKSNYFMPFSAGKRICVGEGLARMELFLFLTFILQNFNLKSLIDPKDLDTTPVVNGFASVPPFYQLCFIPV

Structure (SMILES)	inhibition
Clc1cccc(N=C2NN=C(c3ccc4c(c3)OCCO4)CS2)c1	24.7%
O=C(CNC(=O)c1ccco1)OCC(=O)c1ccccc1	17.9%
CN1CCN(CC(=O)C23CC4CC(CC(C4)C2)C3)CC1	12%
CC(N=Cc1nc(-c2ccccc2)oc1O)c1ccccc1 (stereo unspecified)	71.8% (active)
Cc1cc(C)c2nc(SCCC#N)nc(C)c2c1	53.5% (active)
Cc1nc2nc3c(cn2n1)C(=O)CC(c1ccccc1)C3 (stereo unspecified)	99.6% (active)
CCOC(=O)CSc1nnc(NC(=O)c2cccc(S(=O)(=O)N3CCCC3)c2)s1	2.1%
O=C(Nc1ccn(Cc2ccc(F)cc2)n1)c1ccncc1	97.8% (active)
COc1ccc(OCCCON2C(=O)c3ccccc3C2=O)cc1	26.4%
COc1ccccc1NC(=O)c1ccc(C)s1	36.8%
O=C(CSc1nnc(-c2cccnc2)n1Cc1ccco1)c1ccc(Cl)cc1	27.8%
CC(c1nnc(SCC(=O)Nc2sccc2C#N)n1-c1ccc(Cl)cc1)N(C)C (stereo unspecified)	31.1%
O=C(O)c1cccc2c1C(=O)N(C1CCCCC1)C2	-19.3%
COC(=O)CSc1nnc(-c2cccnc2)o1	7.2%
CCOC(=O)C1CCN(C(=O)C2CCN(S(=O)(=O)N3CCCC3)CC2)CC1	10.9%
Cc1ccc(SCCN2C(=O)NC(C)(C)C2=O)cc1	97.8% (active)
CS(=O)(=O)N(CC(=O)N1CCN(c2ccc(F)cc2)CC1)C1CCCCC1	6.9%
CCOC(=O)C1=C(O)CSC1=Nc1cccc(Cl)c1	9.1%
Cn1c(=O)c2c(ncn2CC(COCc2ccccc2Cl)OCc2ccccc2Cl)n(C)c1=O (stereo unspecified)	49.2%
Fc1ccc(-c2nnc(CSc3nnc(-c4ccc5c(c4)OCO5)o3)o2)cc1	-7.5%
CCN1CCCC1CNC(=O)c1cc2c(=O)n(C)c3ccccc3c2n1C (stereo unspecified)	-9.3%
COc1ccc(-c2cn(-c3ccc(C)cc3)c(=O)n2CC(=O)Nc2ccc(OC)c(OC)c2)cc1	16.2%
CCOc1ccc2[nH]c(=O)c(CN(CCCO)C(C)=O)cc2c1	-11.4%
COc1ccc(S(=O)(=O)Nc2c(C)n(C)n(-c3ccccc3)c2=O)cc1	-4.1%

Structure (SMILES)	inhibition
O=C1c2cccc3cc(Br)cc(c23)C(=O)N1Nc1ccccc1	29.2%
C/C(=C(\C#N)C(=O)NCCCN1CCOCC1)N(C)C	-11.3%
CC(=O)Nc1ccc(N2C(=O)C3C4CC(=O)C(c5ccccc54)C3C2=O)cc1 (stereo unspecified)	30.7%
CC(C)CNC(=S)NNC(=O)c1ccccc1OC(F)F	16.6%
COCCn1nnnc1CN1CCC(NC(=O)Nc2cccc(OC)c2)CC1	-0.3%
O=C(O)c1ccc(NC(=O)C2CCCCC2)cc1	-21.5%
Cc1noc(NS(=O)(=O)c2ccc(NC(=O)C34CCC(CC3)C4)cc2)c1C	-12.3%
CCc1ccc(N(CC)c2ncnc3nc[nH]c23)cc1	14.9%
COc1ccc(NC(=O)COC(=O)Cn2c(C)nc3ccccc32)cc1OC	-0.3%
Cn1c(=O)[nH]c(=O)c2c1nc(N1CCN(CCO)CC1)n2CCSc1nc2ccccc2s1	-15.3%
CC1CCN(c2nc3c(c(=O)[nH]c(=O)n3C)n2CCCc2ccccc2)CC1	18.4%
CCOC(=O)c1sc(NC(=O)CSc2nc(C)cc(C(F)(F)F)n2)c(C#N)c1C	19.8%
OCCN1CCOCCOCCN(CCO)CCN(CCO)CC1	16.6%
O=c1ccn(Cc2ccccc2Cl)cc1	-3%
c1ccc(Nc2n[nH]nc2-c2ccccc2)cc1	84.7% (active)
CC1CCc2c(sc(NC(=O)c3ccc(Cn4cc(Br)cn4)o3)c2C(N)=O)C1 (stereo unspecified)	28.9%
Cc1c2cnn(-c3ccccc3)c(=O)c2c(C)n1CCCC(=O)N1CCN(C)CC1	-16%
COc1ccc(-c2nc(CCNC(=O)c3ccc(Br)o3)cs2)cc1	58.8% (active)
COc1ccccc1C(=O)Oc1ccc(N2C(=O)CCC2=O)cc1	-7.5%
C=CCn1c(Cn2nnc3ccccc32)nnc1SCC(=O)N/N=C/c1cc(Br)cc(OC)c1O	22.7%
O=C(c1ccc(Cl)cc1)c1ccc(OCC(O)CN2CCCCC2)cc1 (stereo unspecified)	8.8%
CC(=O)c1c(N)n(C)c(=O)n(C)c1=O	0.9%
CCn1c(SCCC(C)C)nnc1-c1c[nH]c2ccccc12	88.7% (active)
O=C(Cn1cc(/C=N/NC(=O)c2cccc(C(F)(F)F)c2)c2ccccc21)Nc1ccc(F)cc1	9.9%

Structure (SMILES)	inhibition
O=S1(=O)CC(NCc2ccccc2)C(Nc2ccc(Cl)cc2)C1 (stereo unspecified)	46.7%
O=C(Nc1ccccc1N1CCCCC1)c1ccc2nccnc2c1	6.8%
O=C(Nc1cccc(NC(=O)N2CCN(c3ccccc3)CC2)c1)N1CCN(c2ccccc2)CC1	72% (active)
CC(C)OCCCNc1nc2c(c(=O)n(Cc3ccccc3F)c(=O)n2C)n1C	42.7%
COCc1cc(=O)[nH]c2cc(NC(=O)C(F)(F)F)c(C)cc12	0.8%
O=C(Nc1ccc2c(c1)OCCO2)c1ccncc1	76.5% (active)
Cc1ccc(-n2c(N)c(C(=O)N3CCOCC3)sc2=S)c(C)c1	20.4%
CCN(CC)c1ccc(/C=N/Nc2nc(C)cc(=O)[nH]2)cc1	7.4%
CC(=O)Oc1ccc(C(=O)Nc2nccs2)cc1	16.7%
COC(=O)c1cc(NC(=O)C2C3C=CC(C3)C2C(=O)O)cc(C(=O)OC)c1 (stereo unspecified)	2.5%
COc1ccc(Oc2coc3cc(OC(=O)c4cncc(Br)c4)ccc3c2=O)cc1	-9.2%
CCCCn1nc(C(=O)N2CCc3ccccc32)c2ccccc2c1=O	69.6% (active)
COc1ccc(N=Cc2c(O)[nH]c3ccccc23)cc1OC	32.9%
CCOC(=O)c1ccc(NC(=O)CSc2nnc(COc3ccccc3OC)n2C)cc1	38.9%
CC(C)(CNC(=O)c1cc(=O)[nH]c2ccccc12)N1CCOCC1	4.2%
CCCn1c(=O)c(-c2ccccc2)c(O)c2ccccc21	-13.5%
CCOc1cccc(C(=O)Nc2cccnc2)c1	-3.6%
O=C(CN1CCN(S(=O)(=O)c2ccc(F)cc2)CC1)Nc1ccccc1F	57.1% (active)
CC(Sc1sc(=S)sc1SC(C)C(=O)O)C(=O)O (stereo unspecified)	-1.4%
Cc1ccc(OC(=O)c2ccccc2C(=O)OCC(F)(F)C(F)F)cc1	88.6% (active)
CCCC(=O)N=c1sc2cccc(F)c2n1C	44.7%
Cc1ccc(/C=N\n2c(-c3ccccc3)n[nH]c2=S)s1	4.8%
COCC(=O)Nc1nnc(COc2ccccc2)s1	-3%
CC1CCCN(C(C(=O)Nc2ccc(C(C)C)cc2)c2ccc3c(c2)OCO3)C1 (stereo unspecified)	17.7%

Structure (SMILES)	inhibition
CCCOc1ccccc1C(=O)NCCCC(=O)O	9.9%
CCCCCCOC(=O)NCC(O)c1ccccc1 (stereo unspecified)	23.3%
CSc1ccc(Cl)c(C(=O)OCC(=O)N2CC(C)OC(C)C2)c1 (stereo unspecified)	12.4%
COC(=O)CCSc1nccn1Cc1ccccc1	76.8% (active)
CCCOc1ccc(C2c3c(oc4cc(C)c(C)cc4c3=O)C(=O)N2CCCN2CCOCC2)cc1 (stereo unspecified)	69.9% (active)
CSc1ccc(C#N)cc1NC(=O)c1cccc(Cl)c1	17.9%
CCCCOc1ccc(C(=O)NCc2ccco2)cc1	20.2%
CC(C)c1nc2oc3c(N4CCN(C)CC4)ncnc3c2c2c1CCC2	22.2%
O=S(=O)(/N=C(/Nc1ccccn1)c1ccccc1)c1ccc(Cl)cc1	40.3%
CC(=O)Nc1ccn(Cc2c(F)cccc2Cl)n1	48.9%
C=CCn1c2ccccc2c2nnc(SC(CC)C(=O)Nc3nc(C)c(C(=O)OCC)s3)nc21 (stereo unspecified)	48.6%
O=C(Nc1ccccc1)c1cccnc1Nc1ccccc1	2.2%
CCn1cc(C(=O)N2CCN(C3CCCCC3)CC2)c2cc(OC)c(OC)cc2c1=O	13.8%
O=C(COC(=O)C12CC3CC(CC(C3)C1)C2)NCc1ccco1	35.7%
CCN(CC)C(=O)CN(c1cccc(OC)c1)S(=O)(=O)c1ccc(C)cc1	64.9% (active)
CCc1nnc(NC(=O)CCC(=O)O)s1	-16.3%
O=S(=O)(NC1CCCCC1)c1ccc(F)c2ccccc12	26.5%
CN(C)Cc1c(C#N)c2ccccc2n1C	-0.3%
CCOC(=O)c1sc(NC(=O)CSc2ncccn2)c(C#N)c1C	6.5%
CCOC(=O)c1nnn(CC(=O)Nc2cccc(F)c2)c1C(=O)OCC	95.7% (active)
COC(=O)c1ccccc1NC(=O)c1cncc(Br)c1	30.8%
Cc1cc2c(cc1C)N(C(=O)CN1C(=O)c3ccccc3C1=O)C(C)(C)c1ssc(=S)c1-2	3.4%
COc1ccc(C2CC(c3ccc(C)cc3)Nc3ncnn32)cc1 (stereo unspecified)	88.4% (active)
COc1ccc(C2N=C(N)N=C(N)N2c2ccccc2)cc1OC (stereo unspecified)	57.2% (active)
